Test results reported in PubChem BioAssay AID720564 (Broad Institute, 2013).
Some of the results follow. Active and inactive are the calls of the source.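 How the source made its calls: active means luminescence drop, with half-maximal potency fitted within twice the sample's top valid dose (cut at about 70 µM in these data); inactive means the rest, including signal moving the wrong way.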

Experiment: AlphaScreen signal interference by compounds, dose response, artefact control for ARNT/TACC3 disruptor project, biochemical, dual-tagged ARNT, dry powder (AID 720564)
Conditions: Dual-tagged His-ARNT PASB-GST AlphaScreen artifact counter-screen
For `O=C(CSc1ccc(-c2ccccn2)nn1)Nc1ccccc1`, the AC50 was 15.3 µM (active).
For `CCCCC(=O)NC(c1ccco1)c1ccc2cccnc2c1O` (stereo not drawn), the AC50 was 13.8 µM (active).
With `COc1ccc(-c2nnc(NC(=O)c3ccc(S(=O)(=O)N4CCC(C)CC4)cc3)o2)cc1` the AC50 was 67.7 µM (active).
